# Experimental data published in PubChem BioAssay AID1645838 (ICCB-Longwood Screening Facility, Harvard Medical School, 2021).
# Screen size: about 2,000 compounds; about 100 (5%) were called active. Cut-off read from the data, not from the text of the source: active = z-score above about 2; inactive = the rest. This excerpt belongs to a sample that is enriched for actives.
# Experiment: modulators of mitochondrial supercomplex assembly, cell-based, luminescence, Hoechst nuclei count (AID 1645838);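 note: control cybrid cells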;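 for z-score: higher means more mitochondrial supercomplex formation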
# Conditions: Cells, luminescence/Hoechst cell count ratio, supercomplex reporter; for z-score: stronger effect = higher value; for cell count: measured here: cell number, Hoechst nuclei count
# [1] = library stock concentration (final well concentration not given) 80 uM
# [2] = library stock concentration (final well concentration not given) 400 uM
# [3] = library stock concentration (final well concentration not given) 2 mM
# [4] = library stock concentration (final well concentration not given) 10 mM
smiles,measurement,setting,value
CN(c1ccccc1CNc1nc(Nc2ccc3c(c2)CC(=O)N3)ncc1C(F)(F)F)S(C)(=O)=O,outcome,library stock 2 mM,inactive; censored for cell count
same,outcome,library stock 10 mM,inactive; censored for cell count
same,z-score,[1],0.0927 (inactive)
same,z-score,[2],0.505 (inactive)
same,cell count,[1],4980
same,cell count,[2],4440
COC(=O)CCCCCC[C@@H]1[C@@H](CCC(O)C#Cc2ccccc2F)[C@H](O)C[C@@H]1O (stereo not given in full),z-score,,-0.523 (inactive)
same,cell count,,5390
CCCCC[C@H](O)/C=C/[C@@H]1[C@H]2C[C@H](CCCCC(=O)O)O[C@H]2C[C@H]1O,z-score,,0.18 (inactive)
same,cell count,,5310
COc1cc(N2CCC(C(N)=O)CC2)ccc1Nc1nc(N)c(Cl)c(Nc2ccccc2S(=O)(=O)C(C)C)n1,z-score,[1],-0.397 (inactive)
same,z-score,[2],-0.357 (inactive)
same,z-score,[3],-0.497 (inactive)
same,z-score,[4],-0.438 (inactive)
same,cell count,[1],5060
same,cell count,[2],4660
same,cell count,[3],4640
same,cell count,[4],4760
COc1cc2ncnc(Nc3cc(Br)c(O)c(Br)c3)c2cc1OC,z-score,[1],-0.757 (inactive)
same,z-score,[2],-0.502 (inactive)
same,z-score,[3],-0.971 (inactive)
same,z-score,[4],-0.687 (inactive)
same,cell count,[1],4740
same,cell count,[2],4630
same,cell count,[3],5420
same,cell count,[4],5090
C#Cc1cccc(Nc2ncnc3cc(OCCOC)c(OCCOC)cc23)c1,z-score,[1],0.334 (inactive)
same,z-score,[2],0.287 (inactive)
same,z-score,[3],-0.186 (inactive)
same,z-score,[4],2.02 (active)
same,cell count,[1],5220
same,cell count,[2],5400
same,cell count,[3],5470
same,cell count,[4],3820
C#Cc1cccc(Nc2ncnc3cc4c(cc23)OCCOCCOCCO4)c1,z-score,[1],-0.401 (inactive)
same,z-score,[2],-0.555 (inactive)
same,z-score,[3],-0.372 (inactive)
same,z-score,[4],-0.218 (inactive)
same,cell count,[1],5760
same,cell count,[2],5920
same,cell count,[3],5800
same,cell count,[4],5980
C[C@H](N)C(=O)CCCCCC(=O)O,z-score,,-0.273 (inactive)
same,cell count,,5410
NCCCNCCCCN(CCCN)[N+]([O-])=NO,z-score,,1.09 (inactive)
same,cell count,,5110
COc1ccc2cc(CC(=O)O)ccc2c1,z-score,,-0.782 (inactive)
same,cell count,,5780
CCCCC[C@H](O)/C=C/[C@H]1CC[C@H](O)[C@@H]1CCCCCCC(=O)O,z-score,,-0.59 (inactive)
same,cell count,,5510
CNC(=O)Nc1ccc(-c2nc(N3CC4CCC(C3)O4)c3cnn(C4CCC5(CC4)OCCO5)c3n2)cc1,outcome,library stock 10 mM,inactive; censored for cell count
same,z-score,[1],1.01 (inactive)
same,z-score,[2],1.56 (inactive)
same,z-score,[3],1.64 (inactive)
same,cell count,[1],2180
same,cell count,[2],1780
same,cell count,[3],1600
O=C(Nc1ccccc1)Nc1ccc(-c2ccc(C(=O)C3CCCC3C(=O)O)cc2)cc1 (stereo not given),z-score,[1],-0.37 (inactive)
same,z-score,[2],-0.219 (inactive)
same,z-score,[3],-0.285 (inactive)
same,z-score,[4],-0.46 (inactive)
same,cell count,[1],5980
same,cell count,[2],5880
same,cell count,[3],6590
same,cell count,[4],5760
